Rows were chosen to be rich in hits. Some 8.7% of all compounds tested hit in one or more screens of this group.
JMJD2A Tudor inh: JMJD2A Tudor domain (human) inhibition; 4.4% of 390,000 active; O75164; Potency, µM (series often up to 114 µM), for the others: at the top dose activity change, negative = inhibition, actives largely listed as inhibitors; AID 504339; AlphaScreen JMJD2A-Tudor / H3K4me3 peptide binding; note: % is set by controls: 0 for no effect and ±100 for the full control effect; nearly all actives have a fitted effect of over 50% in size
ALOX12 inh: ALOX12 (human) lipoxygenase inhibition; 1.1% of 580,000 active; Potency, µM (series often up to 108 µM), inactives show top-dose activity change, negative = inhibition, most hits filed as inhibitors; purified 12hLO, xylenol orange hydroperoxide absorbance; AID 1671190; P18054; note: % is set by controls: 0 for no effect and ±100 for the full control effect
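Purified human 12hLO at 150 nM in 25 mM Hepes, 0.01% Triton X-100, pH 7.0, preincubated 15 min at room temperature with compound. Reaction started with 40 uM arachidonic acid, 30 min at room temperature. Hydroperoxide measured by Fe-xylenol orange, 573/405 nm absorbance ratio.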
HP1b chromo inh: inhibitors of HP1-beta chromodomain binding to methylated histone tails. AlphaScreen HP1-beta / biotin-H3K9me3 peptide binding. Potency, µM (top dose mostly 114 µM), inactives show top-dose activity change, negative = inhibition, most hits filed as inhibitors. AID 540317. P83916. 0.56% of 390,000 active; note: nearly all actives have a fitted effect of over 70% in size
Target sequence (P83916 whole entry, looked up): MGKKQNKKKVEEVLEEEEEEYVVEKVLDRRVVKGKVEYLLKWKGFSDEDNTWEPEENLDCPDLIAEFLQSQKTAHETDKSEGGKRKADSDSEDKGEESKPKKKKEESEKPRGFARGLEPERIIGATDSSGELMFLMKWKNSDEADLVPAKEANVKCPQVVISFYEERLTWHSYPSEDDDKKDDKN
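HP1-beta protein (50 nM final) preincubated 30 min at room temperature with biotinylated H3(1-18)K9me3 peptide (50 nM) in PBS pH 7.4, 0.01% Tween-20, then compound added for 30 min. AlphaScreen streptavidin donor/nickel chelate acceptor beads (10 ug/mL final), 30 min dark, luminescence read.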
Sfp inh: inhibitors of Bacillus subtilis Sfp phosphopantetheinyl transferase; Potency, µM, inactives show largest response in the series, negative = inhibition, most hits filed as inhibitors; Q9F4F7; Biochemical Sfp PPTase activity, qHTS; AID 1490; 3.5% of 310,000 active;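 note: the enzyme is Sfp with the accession as filed and its product quenches rhodamine fluorescence; 0% = enzyme reaction without inhibitor and -100% = no enzyme wells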
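Sfp 15 nM + cpd, 15 min RT; start w/ rhodamine-CoA 5 uM, BHQ-2-YbbR 12.5 uM (final); 50 mM Hepes pH 7.6, 10 mM MgCl2, 0.01% NP-40, 0.01% BSA; read 525/598 nm at 0 and 30 min.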
G9a inh: G9a (human) methyltransferase inhibition | 8.8% of 350,000 active | G9a H3K9 monomethylation, AlphaScreen, 2 h | Potency, µM (doses to about 102 µM), inactives show top-dose activity, negative = inhibition, usual class: inhibitors | Q96KQ7 | AID 504332; note: % is set by controls: 0 for no effect and ±100 for the full control effect; nearly all actives have a fitted effect of over 75% in size
Target sequence (Q96KQ7 913-1193 limits assumed): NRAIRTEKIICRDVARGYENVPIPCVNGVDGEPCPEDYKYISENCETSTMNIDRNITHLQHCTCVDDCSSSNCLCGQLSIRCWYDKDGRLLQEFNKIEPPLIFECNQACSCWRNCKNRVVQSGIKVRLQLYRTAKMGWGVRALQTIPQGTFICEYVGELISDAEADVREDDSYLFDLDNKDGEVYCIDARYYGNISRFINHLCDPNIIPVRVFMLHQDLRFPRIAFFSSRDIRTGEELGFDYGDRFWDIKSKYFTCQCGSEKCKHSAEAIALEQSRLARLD
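Quantitative HTS format: methyltransferase activity on a biotin-tagged H3K9 peptide is measured by AlphaScreen, using a rabbit anti-monomethyl-H3K9 antibody with streptavidin donor and anti-IgG acceptor beads. Final levels are 20 nM enzyme, 500 nM peptide, 20 uM SAM; 2 h RT.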
BAZ2B inh: BAZ2B (human) inhibition; 4.4% of 360,000 active; AlphaScreen BAZ2B-H3K14Ac peptide displacement; Potency, µM (highest dose often 114 µM), for inactives: at the highest dose activity change, negative = inhibition, actives largely listed as inhibitors; Q9UIF8; AID 504333; note: % is set by controls: 0 for no effect and ±100 for the full control effect; nearly all actives have a fitted effect of over 60% in size
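AlphaScreen displacement of biotin-H3(5-23)K14Ac peptide (50 nM final) from BAZ2B (50 nM final) in PBS pH 7.4, 0.01% Tween-20; complex preformed 30 min RT, then compounds (top 110 uM) 30 min RT, beads 20 min dark.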
Active calls of the source: *; i = inactive; ? = inconclusive; . = no result shown; ! = a repeat was not active; [ ] = dose if it differs, or a comment. Calls come from the whole dose curve; as a rule, active = well fitted curve in the direction sought with a large enough effect; inconclusive = small, poorly fitted or top-dose-only effect, or another doubt; inactive = no such curve, though single readings can be large; an effect the other way counts as inactive or inconclusive. Potency is the fitted concentration of half-maximal effect.

SMILES	JMJD2A Tudor inh	ALOX12 inh	HP1b chromo inh	Sfp inh	G9a inh	BAZ2B inh
COc1ccc(NC(=S)N(CCc2c(C)[nH]c3ccccc23)Cc2ccco2)cc1	?	40%	-4%	10%	-21%	?
O=C(NCC1COc2ccccc2O1)c1nn(Cc2ccccc2)c(=O)c2ccccc12 (stereo unspecified)	.	3%	.	.	.	.
CC1=C(C(=O)N2CCOC(CCCc3ccccc3)C2)OCCO1 (stereo unspecified)	.	8%	.	.	.	.
O=C(/C=C/c1ccccc1Cl)Nc1ccc(-c2ccccc2)cc1	.	4%	.	.	.	.
CN(C)CCNC(=O)CN1CCN(C(C(=O)O)c2c[nH]c3cc(Br)ccc23)CC1 (stereo unspecified)	.	-1%	.	.	.	.
CSC1=NSC2=NC(=O)/C(=C/c3coc4ccccc4c3=O)C(=N)N12	-32%	?	58%	-23%	?	-31%
COc1ccc2nc(CCN(C)C(=O)C3CCC(=O)N(Cc4cccc(F)c4)C3)[nH]c2c1 (stereo unspecified)	-31%	10%	19%	6%	7%	50µM*
CC(=O)Nc1ccc(NC(=O)c2nccnc2C(=O)O)cn1	-9%	?	11%	-10%	21%	50µM*
CC1=CC(c2ccccc2)n2ncnc2N1 (stereo unspecified)	-4%	-17%	42%	.	.	.
CCCc1nnc(NC(=O)NCC(O)c2ccc(F)cc2)s1 (stereo unspecified)	.	15%	.	.	.	.
O=[N+]([O-])c1cc(CN2CCC(O)CC2)ccc1Cl	0.89µM*	?	?	-13%	13µM*	50µM*
CC(=O)Nc1sc(NC(=O)c2ccc(Cl)cc2)nc1-c1cccs1	-5%	?	6%	1%	.	-3%
CSc1ccc(CN(C)C(=O)c2ccc3c(c2)CCCC3)cc1	.	-10%	.	.	.	.
Cc1nnc(N/N=C/C(C)c2ccccc2)[nH]c1=O (stereo unspecified)	0.89µM*	0%	28%	79µM*	?	-25%
CC(C)(C)NC(=S)NNC(=O)c1ccc2ncccc2c1	-15%	0%	19%	2%	7%[59 µM]	1%
O=c1cc2nc(-c3ccccc3F)nc(SCc3ccc(Br)cc3)n2[nH]1	?	-6%	9%	.	-12%[59 µM]	50µM*
Cc1ccc(S(=O)(=O)N2CCN(C(=O)c3ccc4ccccc4n3)CC2)c(C)c1	35µM*	?	8%	.	2%[2.33 µM]	50µM*
Cc1ccc(S(=O)(=O)NCCCCC(NC(=O)OC(C)(C)C)C(=O)O)cc1 (stereo unspecified) (tested in a mixture with another compound)	1%	18%	29%	15%	5%[59 µM]	2%
Cc1ccc(-n2c(CCC(=O)O)ccc2-c2cccs2)cc1Cl	?	5%	1%	.	13µM*	?
Cc1ccc(-c2nc(N)sc2-c2ccc(C)cc2)cc1	?	?	-21%	18%	50µM*	?
CC1(C)Cc2c(sc3[nH]c(=S)[nH]c(=O)c23)CO1	89µM*	?	-15%	?	.	-4%
NC(CSC(c1ccccc1)(c1ccccc1)c1cccc2ccccc12)C(=O)O (stereo unspecified)	56µM*	.	?	.	.	.
CC(C)(C)c1ccccc1OCC(=O)Nc1ncn[nH]1	-14%	26%	38%	1%	35µM*	?
COc1ccccc1-n1cc(C(=O)NC2CCCN(C3CCCCCC3)C2)cn1 (stereo unspecified)	.	-6%	.	.	.	.
O=C1C=CC(=O)N1Cc1ccncc1	-28%	?	28%	.	.	.
SMILES	JMJD2A Tudor inh	ALOX12 inh	HP1b chromo inh	Sfp inh	G9a inh	BAZ2B inh
Cc1cccc(CNC(=O)C2CCCCC(=O)N2)c1 (stereo unspecified)	.	20%	.	.	.	.
CCc1ccc(C(=O)NC(=S)Nc2ccc3c(c2)OCCO3)cc1	?	14µM*	?	?	?	?
CCN(C(=S)Nc1cccnc1)c1cccc2ccccc12	-27%	0%	-11%	22µM*	?	?
CC1C(=O)N(Cc2cn(Cc3ccco3)nn2)CCS(=O)(=O)N1Cc1ccc(-c2cccnc2)cc1 (stereo unspecified)	.	-15%	.	.	.	.
O=C(N/N=C/c1cccs1)c1cccc(Cl)c1	.	5%	.	.	.	.
O=C(N/N=C(\c1ccccc1)c1cccnc1)c1cc(O)ccc1O	.	-29%	.	?	10µM*	-34%
O=S(=O)(Nc1nnc(C2CC2)s1)c1ccccc1	-2%	-4%	48%	-20%	50µM*	-13%
CCOc1ccccc1C1C(C#N)=C(SCC(=O)Nc2ccc(C)cc2)NC2=C1C(=O)CCC2 (stereo unspecified)	.	-17%	.	.	.	.
COc1cccc(NC(=S)NCCc2ccccn2)c1	-14%	-7%	21%	?	28µM*	56µM*
CO/N=C(/C(=O)N[C@@H]1C(=O)N2C(C(=O)O)=C(C[n+]3ccc(N)n3CCO)CS[C@H]12)c1csc(N)n1	.	.	.	?	0%[12.7 µM]	.
Cn1c(N)cc(=O)[nH]c1=S	?	-9%	30%	.	.	.
Cc1cc(C(C)(C)C)ccc1OCCN1CCCC1	8.9µM*	?	-56%	-13%	32µM*	?
COc1cc(NC(=S)NC(=O)c2ccco2)ccc1NC(=O)C(C)C	-13%	-26%	11%	?	31%[12.7 µM]	-34%
C=CCNC(=O)c1cnn2c1CN([S+](=O)([O-])c1cccc(OC)c1)CC2	.	13%[6.33 µM]	.	.	.	.
Cc1cc(-n2nnnc2N2CCN(C(=O)Nc3ccc(C)c(F)c3)CC2)ccc1F	.	0%[6.33 µM]	.	.	.	.
CCOc1ccc(NC(=O)c2c(NCc3ccc(C)o3)sc3c2CCCCC3)cc1	?	40µM*	8%	.	5.6µM*	-22%
Cc1ccc(NC(=O)CCC(=O)O)cc1F	-22%	-4%	17%	9%	-3%[12.7 µM]	9%
COc1ccc(-c2csc(CCn3nc(C)c4c(C(F)(F)F)cc(=O)[nH]c43)n2)cc1	.	18µM*	.	.	.	.
Cc1cccc(Nc2nc(N)nc(CN3CCOCC(O)C3)n2)c1 (stereo unspecified)	.	48%	.	.	.	.
CC(C)N(C(=O)CSc1nnc(-c2cc3ccccc3cc2O)n1Cc1ccco1)C(C)C	-35%	-7%	11%	-20%	13µM*	-31%
CCN(CC)c1ccc(NS(=O)(=O)c2cc(-c3onc(C)c3C)ccc2OC)c(C)c1	?	?	-10%	.	8.9µM*	-16%
COc1ccc(-c2ccc(C(=O)NCC3CC3)c3occc23)c(C)c1	.	-16%	.	.	.	.
Nc1nccnc1C(=O)NCc1cccnc1-n1cncn1	.	-35%	.	.	.	.
COc1ccc(C)cc1NS(=O)(=O)c1ccc2c(c1)[C@H]1C=CC[C@H]1[C@@H](c1cccc(Cl)c1)N2	?	?	2%	.	2.8µM*	?
CC(OC(=O)c1ccc(Cl)c([N+](=O)[O-])c1)C(=O)N1CCN(Cc2ccccc2)CC1 (stereo unspecified)	-33%	178%	4%	.	-6%[12.7 µM]	-11%
O=C(C1CCCN(Cc2ccc([N+](=O)[O-])cc2)C1)N1CCCCC1 (stereo unspecified)	25µM*	0%	?	-15%	28µM*	56µM*

Screening results deposited in PubChem BioAssay by National Center for Advancing Translational Sciences (NCATS).
